20 compounds from PubChem BioAssay (NCATS) can be followed below.

Results filed as inconclusive are left out. A number with no mark means an inactive call. The source made the active and inactive calls. Calls come from the whole dose curve; as a rule, active = well fitted inhibition curve with a large enough effect; inconclusive = small, poorly fitted or top-dose-only effect; inactive = flat fitted curve, though single readings scatter.

The subject of assay [1] is HEK293. Put plainly: Cytotoxic Profiling of Annotated Libraries Using Quantitative High-Throughput Screening (AID 1296008). Note: potency is the fitted concentration of half-maximal effect. The settings on record: Five cell lines viability, CellTiter-Glo ATP luminescence, 48-72 h; max response: hits give low values. The gist of the method: (§1)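 Cytotoxicity was measured as CellTiter-Glo ATP luminescence, read after 10 min at room temperature. Compound treatment of the cells lasted 48 or 72 hr at 37 degrees Celsius in a qHTS format.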

Assay [2] has as its system HaCat. The assay is described as above. The note with it: Five cell lines viability, CellTiter-Glo ATP luminescence, 48-72 h; max response: hits give low values. The gist of the method: as §1
In assay [3] the test system is KB-3-1. The description is as above. The note with it: Five cell lines viability, CellTiter-Glo ATP luminescence, 48-72 h; max response: hits give low values. The gist of the method: as §1
Assay [4] has as its system CRL-7250. Described as above. The settings on record: Five cell lines viability, CellTiter-Glo ATP luminescence, 48-72 h; max response: hits give low values. The gist of the method: as §1
The subject of assay [5] is NIH3T3. The assay is described as above. The settings on record: Five cell lines viability, CellTiter-Glo ATP luminescence, 48-72 h; max response: hits give low values. The gist of the method: as §1
For assay [6], the system named is HEK293T. Put plainly: qHTS assay to identify novel small-molecules to repurpose for Merkel cell carcinoma treatment (AID 1296009). The settings on record: MCC and control cell lines, CellTiter-Glo viability, 72 h; at 44.8 µM (top of the series) unless noted. The gist of the method:
(§2)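 Cell viability, measured as CellTiter-Glo luminescence, was normalized between DMSO and no-cell wells. The cells had been exposed to 8- or 11-point compound dilutions for 72 hr at 37 degree celsius.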

Assay [7] deals with HACAT. The assay is described as above. The settings on record: MCC and control cell lines, CellTiter-Glo viability, 72 h; series mostly up to 44.8 µM. The gist of the method: as §2
For assay [8], the system named is MCC-13. The description is as above. The note with it: MCC and control cell lines, CellTiter-Glo viability, 72 h; series mostly up to 46 µM. The gist of the method:
as §2

The subject of assay [9] is MCC-26. Described as above. The settings on record: MCC and control cell lines, CellTiter-Glo viability, 72 h; series mostly up to 46 µM. The gist of the method:
as §2

Assay [10] deals with MKL-1. Described as above. The settings on record: MCC and control cell lines, CellTiter-Glo viability, 72 h; series mostly up to 46 µM. The gist of the method: as §2
% is set by controls: 0 for no effect and ±100 for the full control effect.
Note: nearly all actives have a fitted effect of over 60% in size.

Consider `CC(=O)N1CCN(C(=O)Cc2ccc(Nc3ncc(F)c(Nc4ccc(C(=O)Nc5ccccc5Cl)cc4)n3)cc2)CC1`, for which the Potency in assay [1] was 6.51 µM (active); in assay [2], 4.11 µM (active); in assay [3] it was 5.17 µM (active).
`O=C(OCC1=CC(O)C2C=CO[C@@H](O[C@@H]3O[C@H](CO)[C@@H](O)[C@H](O)[C@H]3O)C12)c1ccccc1` (stereo not given in full): the max response was -3.02% in assay [4], 1.81% in assay [2], 2.99% in assay [3] and 1.21% in assay [5].
Turning to `CC1(C)C2CC(OC3OC(COC4OCC(O)(CO)C4O)C(O)C(O)C3O)C1(C)CC2O` (stereo not given), the max response in assay [1] was -3.81%; in assay [2], -6.58%. The outcome in assay [3] was inactive.
With `CC[C@@H](O)C[C@@H]1C(C)=C[C@@H]2CCCC[C@@H]2[C@@]1(C)C(=O)O`, the max response in assay [4] is -0.45%; in assay [2], -3.74%; in assay [5] it was -7.4%. Also, in [3], the call was inactive.
As for `O=C1NC(Cc2c[nH]c3ccccc23)C(=O)NC1Cc1c[nH]c2ccccc12` (stereo not given), the max response in assay [4] is -0.609%; in assay [5] it was -2.22%. For the same compound, the compound was classed as inactive in assay [3] and in [6].
For the compound `C=C(C)C(=O)O[C@H]1C[C@@](C)(O)C(=O)CC(O)/C(C)=C\[C@H]2OC(=O)C(=C)[C@H]12` (stereo not given in full), the Potency in [1] is 5.08 µM (active). In assay [2], the max response was -1.1%. The outcome in assay [3] was inactive.
As for `COc1ncc(Nc2ncc([C@@H](C)N3CCN(S(C)(=O)=O)CC3)cc2-c2nc(C)nc(N)n2)cc1F`, the Potency was 0.259 µM (active) in assay [1], 0.058 µM (active) in assay [2] and 9.2 µM (active) in assay [3].
In the same order, the values of `COc1ccc(C(=O)Nc2ncc(-c3ccc(C(=O)O)cc3)s2)cc1` are 7.31 µM (active), 5.8 µM (active) and 2.91 µM (active).
On to `CCOc1cc(N2CCC(O)CC2)ccc1Nc1ncc2c(n1)N(C1CCCC1)CCC(=O)N2C`, for which the Potency was 6.51 µM (active) in assay [4], 7.31 µM (active) in [3] and 4.11 µM (active) in assay [5].
With `CC(C)=CCC[C@](C)(O[C@@H]1O[C@H](CO)[C@@H](O)[C@H](O)[C@H]1O)[C@H]1CC[C@]2(C)[C@@H]1[C@H](O)CC1[C@@]3(C)CC[C@H](O)C(C)(C)C3[C@@H](O[C@@H]3O[C@H](CO)[C@@H](O)[C@H](O)[C@H]3O[C@@H]3OC[C@@H](O)[C@H](O)[C@H]3O)C[C@]12C` (stereo not given in full), the max response is -28% in [4], -9.18% in [3] and -2.19% in assay [5].
In the case of `Cc1cc(N(C)C)ccc1-c1nc2ccc(-c3nc4ccc(N5CCN(C)CC5)cc4[nH]3)cc2[nH]1`, the results for the Potency in assay [1] and in assay [3] were 8.2 µM (active) and 23.1 µM (active), respectively. Besides, the max response in [2] is -16.4%.
As to `COc1ccc(C(=O)C2CCN(CC(=O)N(Cc3nc4c(c(=O)[nH]3)COCC4)CC3CC3)CC2)cc1`, the max response in assay [1] is -4.04%; in [2], -5.45%; in [3] it was 9.05%.
Take `COC(=O)N(C)c1c(N)nc(-c2nn(Cc3ccccc3F)c3ncccc23)nc1N`: the result in assay [4] was inactive. For the same compound, the figures for the max response in assay [3] and in assay [5] were 0.515% and 0.88%, respectively.
Regarding `COc1ncc(Nc2ncc([C@H](C)N3CCN(S(C)(=O)=O)CC3)cc2-c2nc(C)nc(N)n2)cc1F`, the Potency in [1] was 0.517 µM (active); in assay [2], 0.146 µM (active); in [3] it was 6.51 µM (active).
With `C=C(C)C(=O)OC1CC2(C)OC(=CC2=O)C(=C)CC2OC(=O)C(COC)C12` (stereo not given), the Potency in assay [1] was 7.18 µM (active). The max response in assay [2] was -21.9%; in [3], -15.6%.
Regarding `O=C(O)c1c(O)c(-c2ccccc2)nc2ccccc12`, the call in [4], in [2], in assay [5], in [8] and in assay [9] was inactive. The Potency result in assay [7] and in assay [10] was “inactive” throughout.
As for `CC(=O)c1cc(C(=O)N[C@@H](C)Cn2ccc(-c3ccc(C#N)c(Cl)c3)n2)[nH]n1`, the Potency in assay [1] was 23.1 µM (active). The max response in [2] is -24.9%; in assay [3] it was -26.1%.
With `Clc1cc2c(NC3CCCC3)nnc(-c3ccncc3)c2cc1Cl`, the max response in assay [4] is -13.3%; in assay [2], -55.6%; in [3] it was 2.36%; in assay [5], -2.41%.
As to `CC1(CCOC2OC(CO)C(O)C(O)C2O)CCC23OC2(C1)C(O)CC1C(C)(C(=O)O)CCCC13C` (stereo not given), the max response is -6.41% in [1], 3.2% in [2], 8.97% in assay [3] and 0.419% in assay [5].
As for `CO[C@H]1C[C@@H]2CC[C@@H](C)[C@@](O)(O2)C(=O)C(=O)N2CCCC[C@H]2C(=O)O[C@H]([C@H](C)C[C@@H]2CC[C@H](n3cnnn3)[C@H](OC)C2)CC(=O)[C@H](C)/C=C(\C)[C@@H](O)[C@@H](OC)C(=O)[C@H](C)C[C@H](C)/C=C/C=C/C=C/1C`, the Potency in assay [1] was 0.0252 µM (active). Further, the max response in [2] was -3.38%; in assay [3] it was -0.0133%; in [5], 0.445%.
